# In all, about 110,000 compounds were measured (“z-score”: median about -0.1, highest 2% from about 2 on). This excerpt belongs to a sample that is enriched for the highest values. Activity calls are given as the source filed them.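 The calls were made as follows: active = z-score in the third read window above 3 or below -3; inactive = the rest.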
# Target: Metabotropic glutamate receptor 8 (Rattus norvegicus) (UniProt P70579)
# Test: mGluR8 Gi/Go-coupled signaling modulation – cell-based, rat, thallium flux, HTS, primary screen (AID 488969)
# Settings: HEK293 rat mGluR8, GIRK (G protein-gated inwardly rectifying potassium channel) thallium flux, FluoZin2; at 10 µM; stronger effect = higher value; submaximal glutamate (EC20) added with thallium
# Metabotropic glutamate receptor 8 (Rattus norvegicus), sequence (P70579 whole entry, looked up): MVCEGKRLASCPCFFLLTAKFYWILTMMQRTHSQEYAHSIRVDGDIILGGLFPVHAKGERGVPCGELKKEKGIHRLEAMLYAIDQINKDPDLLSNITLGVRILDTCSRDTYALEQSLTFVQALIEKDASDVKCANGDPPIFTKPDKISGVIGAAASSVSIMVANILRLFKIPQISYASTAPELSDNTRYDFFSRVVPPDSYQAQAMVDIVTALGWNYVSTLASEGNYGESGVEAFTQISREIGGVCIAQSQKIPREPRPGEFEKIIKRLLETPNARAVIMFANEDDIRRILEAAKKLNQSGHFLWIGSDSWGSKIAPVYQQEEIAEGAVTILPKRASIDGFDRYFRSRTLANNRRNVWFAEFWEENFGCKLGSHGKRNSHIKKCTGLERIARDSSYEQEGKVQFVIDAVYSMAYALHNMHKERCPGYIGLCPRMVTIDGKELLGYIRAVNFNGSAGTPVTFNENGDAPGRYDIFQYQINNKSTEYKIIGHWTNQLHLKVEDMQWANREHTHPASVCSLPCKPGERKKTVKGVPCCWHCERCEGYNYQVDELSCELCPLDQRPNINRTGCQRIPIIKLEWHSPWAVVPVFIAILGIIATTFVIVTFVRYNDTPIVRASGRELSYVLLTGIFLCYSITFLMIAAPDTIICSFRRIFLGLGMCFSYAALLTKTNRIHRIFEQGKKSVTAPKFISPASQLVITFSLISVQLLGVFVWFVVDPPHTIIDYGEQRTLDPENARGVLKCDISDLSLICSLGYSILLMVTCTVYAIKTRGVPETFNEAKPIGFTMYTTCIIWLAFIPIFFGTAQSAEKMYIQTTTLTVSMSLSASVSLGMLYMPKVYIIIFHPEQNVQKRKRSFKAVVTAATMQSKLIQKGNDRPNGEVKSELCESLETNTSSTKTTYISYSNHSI
row,Structure (SMILES),z-score
1,COC(=O)c1c(NC(=O)CSc2nnnn2-c2ccccc2)sc2c1CCC(C)C2 (stereo not given),-0.121
2,N#Cc1c(N)c(C(=O)c2ccccc2)n2c1CCCC2,-0.142
3,O=C(NC(=S)Nc1ccc2c(c1)OCO2)c1ccc(Cl)cc1,0.837
4,O=C(Nc1nc(=S)ss1)c1c(F)cccc1F,-0.588
5,S=C(NC12CC3CC(CC(C3)C1)C2)N1CCCC1,-0.0857
6,Cc1cccc(Nc2nc(NCc3ccco3)c3ccccc3n2)c1,0.729
7,COc1ccc(/C=N\NC(=O)/C(=C\Nc2nccc(C)n2)NC(=O)c2ccccc2)cc1,-0.263
8,CCOc1cc(C(=O)OCC(=O)c2c(C)[nH]c3ccccc23)ccc1OCC(=O)N1CCOCC1,-0.335
9,COc1ccc(OC)c(NC(=O)C(=O)NNC(=O)c2cccs2)c1,1.69
10,CCOc1cc(C)c(S(=O)(=O)Nc2ccc(F)cc2)cc1C,0.564
11,CCc1cccc(C)c1NC(=O)CCCC(=O)O,0.0858
12,CCNC(=O)C1CCCN1S(=O)(=O)c1ccc(C)cc1 (stereo not given),-0.513
13,COc1ccc(-n2c(Cc3cccn3C)nnc2SCC(=O)NCCc2ccccc2)cc1,-0.482
14,COC(=O)c1cccc(NC(=O)c2cnoc2C)c1,-0.126
15,CCN1CCN(CCCCSc2ccccc2)CC1,-0.152
16,Cc1ccc(C(=O)N[C@H](C(=O)OCC(=O)NC2CCS(=O)(=O)C2)C(C)C)cc1 (stereo not given in full),-0.0806
17,O=C(CSc1ncnc2c1cnn2-c1ccc(Cl)cc1)NCc1ccc2c(c1)OCO2,3.12 (active)
18,CN(Cc1ccccc1F)c1nc(-c2cccs2)nc2ccccc12,0.11
19,COc1ccccc1C(=O)Nc1ccc(S(=O)(=O)N2CCc3ccccc32)cc1,0.187
20,CN(C)C(=O)COc1ccc2cc(-c3ccccc3)c(=O)oc2c1,2.32
21,O=C(Nc1cccc(-c2nnc(-c3ccccc3)o2)c1)C1CCCO1 (stereo not given),3
22,CC1=NN(C(=O)COc2ccccc2C)C(O)(c2ccc(Cl)cc2)C1 (stereo not given),-0.867
23,CCOC(=O)c1nn(-c2ccc(C)c(C)c2)c(=O)c2c(N)scc12,-0.137
24,O=C(CCC(NC(=O)OCc1ccccc1)C(=O)OCC(=O)N1CCCCC1)OCC(=O)N1CCCCC1 (stereo not given),0.254
25,CC(C)CC(=O)Nc1ccc(C(=O)NNC(=O)C(c2ccccc2)c2ccccc2)cc1,-0.258
26,Cc1cccc(NC(=O)N(Cc2nc3ccccc3c(=O)[nH]2)C2CCCC2)c1,2.35
27,O=C(NC(=S)NC1CCCCCC1)c1cncc(Br)c1,6.87 (active)
28,O=C(CCCOc1ccc(Cl)cc1Cl)Nc1ccncc1,2.21
29,CC(C)c1ccc2c(c1)C1(NN=C(c3ccccc3)S1)C(=O)N2 (stereo not given),0.979
30,COc1ccc(NC(=O)CN2CCCCC2)cc1,0.473

# From PubChem BioAssay AID488969 (Vanderbilt High Throughput Screening Facility, 2010)
